Laboratory results from PubChem BioAssay AID588683 (Broad Institute, 2011).
Measured potencies and affinities stand elsewhere. Active and inactive are the calls of the source. How the calls were made is not given here.

biological target: Kelch-like ECH-associated protein 1 (Homo sapiens) + Nuclear factor erythroid 2-related factor 2 (Homo sapiens) (UniProt Q14145+Q16236); assay: Keap1-Nrf2 protein-protein interaction inhibitors, dose response, biochemical, fluorescence polarization, cherry-picked samples (AID 588683); conditions: Keap1/Nrf2 peptide fluorescence polarization, plate reader; series mostly up to 26 µM;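 further: Kelch domain of Keap1 binding a fluorescein-labelled 9mer Nrf2 peptide; more negative means stronger inhibition of peptide binding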
Sequence (Q14145 whole entry, looked up, the tested form may be a part): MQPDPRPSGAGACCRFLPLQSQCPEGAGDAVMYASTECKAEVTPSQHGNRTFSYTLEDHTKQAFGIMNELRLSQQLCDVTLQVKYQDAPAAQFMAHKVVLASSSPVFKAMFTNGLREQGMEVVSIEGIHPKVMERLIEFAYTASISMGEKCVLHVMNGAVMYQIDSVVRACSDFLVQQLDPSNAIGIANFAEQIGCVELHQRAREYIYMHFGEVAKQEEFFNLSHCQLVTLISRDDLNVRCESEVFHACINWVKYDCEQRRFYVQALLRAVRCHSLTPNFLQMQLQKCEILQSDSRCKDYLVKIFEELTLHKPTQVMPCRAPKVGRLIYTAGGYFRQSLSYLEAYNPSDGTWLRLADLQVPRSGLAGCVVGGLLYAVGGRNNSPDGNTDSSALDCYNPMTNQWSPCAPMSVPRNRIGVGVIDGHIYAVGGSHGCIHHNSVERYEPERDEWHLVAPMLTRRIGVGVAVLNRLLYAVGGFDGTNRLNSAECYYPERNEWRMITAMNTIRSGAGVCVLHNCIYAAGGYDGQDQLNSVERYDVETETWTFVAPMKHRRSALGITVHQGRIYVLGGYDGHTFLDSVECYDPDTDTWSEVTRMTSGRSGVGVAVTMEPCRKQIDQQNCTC
Sequence (Q16236 whole entry, looked up, the tested form may be a part): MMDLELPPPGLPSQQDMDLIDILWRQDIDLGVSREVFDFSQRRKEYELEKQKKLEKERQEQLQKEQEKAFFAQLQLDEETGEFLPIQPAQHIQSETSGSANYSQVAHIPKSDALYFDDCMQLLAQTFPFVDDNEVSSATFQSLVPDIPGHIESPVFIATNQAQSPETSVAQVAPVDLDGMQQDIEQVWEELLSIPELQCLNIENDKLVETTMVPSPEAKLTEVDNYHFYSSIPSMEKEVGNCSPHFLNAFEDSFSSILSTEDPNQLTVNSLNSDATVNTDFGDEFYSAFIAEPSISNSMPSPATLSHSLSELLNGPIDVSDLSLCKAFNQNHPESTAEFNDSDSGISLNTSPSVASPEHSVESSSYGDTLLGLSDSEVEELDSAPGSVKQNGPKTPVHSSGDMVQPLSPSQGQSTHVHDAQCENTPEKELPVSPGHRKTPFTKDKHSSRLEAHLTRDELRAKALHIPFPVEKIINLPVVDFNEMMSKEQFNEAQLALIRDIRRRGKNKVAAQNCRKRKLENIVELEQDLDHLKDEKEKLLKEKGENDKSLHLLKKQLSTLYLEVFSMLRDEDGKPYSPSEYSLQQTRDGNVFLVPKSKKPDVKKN

outcome, inactive:
O=C(NCc1cccc(F)c1)c1cccc2c1C(=O)c1ccc(N3CCCC3)cc1S2(=O)=O
CC(OC(=O)c1ccc([N+](=O)[O-])o1)C(=O)NC1CCCCC1C (configuration not stated)
Cn1ccnc1Sc1cc(NCCCO)c([N+](=O)[O-])c2nonc12
CCN1CCN(S(=O)(=O)c2ccc(Cl)c(C(=O)NC3CCC(C)CC3)c2)CC1 (configuration not stated)
Cc1ccc2cc(CN(CCCO)S(=O)(=O)c3cccc4nsnc34)c(=O)[nH]c2c1C
Cn1nc(C(=O)NNC(=O)Cc2ccc(S(=O)(=O)N3CCOCC3)s2)c2ccccc2c1=O
CCOc1ccc2noc3c2c1C(=O)c1ccccc1-3
CCSc1ncc(Cl)c(C(=O)Nc2ccccc2OC)n1
Cc1ccc(S(=O)(=O)NCC(=O)OCC(=O)Nc2ccc3c(c2)OCCO3)cc1
COc1cc2c3nnc(-c4ccc(F)cc4)c-3cn(Cc3ccccc3F)c2cc1OC
CNS(=O)(=O)c1ccc2c3c(cccc13)C(=O)N2C
Cc1ccc(-c2nc3sc(C#N)c(N)n3c(=O)c2C#N)cc1
COc1ccc(/C=c2\s/c(=C(/C#N)C(=O)NCc3ccco3)n(-c3ccccc3)c2=O)cc1
O=C(CSCC(=O)Nc1ccccc1)N/N=C/c1c(O)ccc2ccccc12
CC1Cc2cc(/C=C3/SC(N4CCC(C(N)=O)CC4)=NC3=O)ccc2O1 (configuration not stated)
CNC(=S)Nc1cccc(C(=O)OC)c1
COCCCNc1nc(N)c([N+](=O)[O-])c(Nc2cc(OC)ccc2OC)n1
